High-throughput results deposited in PubChem BioAssay by several laboratories.
NLRP3 yeast inh = inhibitors of NALP3 inflammasome in yeast; Yeast reconstituted NLRP3/ASC/caspase-1, beta-gal luminescence, 24 h; inhibition, % at 10 µM; 330,000 compounds, 0.39% hits;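 active = inhibition of 50% or more; inactive = inhibition below 50%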
tim23-1 inh = tim23-1 yeast growth inhibition; inhibition, % at 20 µM; 330,000 compounds, 1.3% hits; S. cerevisiae tim23-1 growth, BacTiter-Glo luminescence, 24 h;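 active = growth inhibition of the mutant yeast at or above 50%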;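 also: temperature-sensitive mutant grown at 25 °C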
tim10-1 inh = inhibits growth of tim10-1 mutant yeast. S. cerevisiae tim10-1 ts strain growth, BacTiter-Glo, 24 h. inhibition, % at 20 µM. 330,000 compounds, 2.2% hits;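 active = inhibition of at least 40%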;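 also: mutant grown at 25 °C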
TIM10 inh = inhibits growth of TIM10 yeast strain; S. cerevisiae TIM10 strain growth, BacTiter-Glo luminescence, 24 h; inhibition, % at 10 µM; 330,000 compounds, 1.4% hits; AID 463195;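 active = inhibition of 40% or more at the single tested concentration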;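 also: wild-type TIM10 isogenic control strain grown at permissive 25 °C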
SKKanGAS inh = SKKanGAS growth inhibition. S. pyogenes SKKanGAS, kanamycin growth, BacTiter-Glo, 6 h. inhibition, % at 7.5 µM. 300,000 compounds, 1.3% hits. AID 1662;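 active = mean replicate score, as percent of positive control median, at least 50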;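 also: strain carries kanamycin resistance gene driven by streptokinase promoter and grows in 40 µg/ml kanamycin; loss of luminescence reflects streptokinase promoter inhibition or plain growth inhibition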
NALP1 inh = NALP1 inhibition; inhibition, % at 10 µM; 280,000 compounds, 0.61% hits; S. cerevisiae NALP1/ASC/caspase-1 growth, X-gal OD620, 72 h; in the data active = inhibition mostly above about 24%, no sharp cut-off; inactive = mostly below about 32%
tim10-1 conf = confirmation of tim10-1 mutant yeast growth inhibitors | inhibition, % at 20 µM | S. cerevisiae tim10-1 ts strain growth, BacTiter-Glo, 24 h | 7,400 compounds, 56% hits | shares compounds with tim10-1 inh;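 active = inhibition of yeast growth at or above a set limit in either of two repeat tests at 20 µM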;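 also: tim10-1 mutant grown at permissive 25 °C to find synthetic lethal compounds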
tim10 confirm = confirmation of TIM10 yeast growth inhibitors; shares compounds with TIM10 inh; S. cerevisiae tim10 strain growth, BacTiter-Glo luminescence, 24 h; inhibition, % at 10 µM; 4,600 compounds, 63% hits; AID 463215;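 active = inhibition of yeast growth at or above a set limit in either of two replicates at 10 µM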; also: this counterscreen used the strain with wild-type TIM10
tim23-1 conf = confirmation of tim23-1 mutant yeast growth inhibitors; shares compounds with tim23-1 inh; 4,400 compounds, 83% hits; inhibition, % at 20 µM; S. cerevisiae tim23-1 growth, BacTiter-Glo luminescence, 24 h;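 active = inhibition above about 39% in either of two replicate wells at 20 µM, limit read from the data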;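 also: temperature-sensitive tim23-1 mutant grown at 25 °C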
Hits are given with their value; n = inactive; x = no result shown. In the library only some 4.9% were active in any assay of this set; here they are far more common.

SMILES	NLRP3 yeast inh	tim23-1 inh	tim10-1 inh	TIM10 inh	SKKanGAS inh	NALP1 inh	tim10-1 conf	tim10 confirm	tim23-1 conf
CCCCC1CCC(C(=O)NCc2ccc3c(c2)OCO3)CC1 (configuration not stated)	n	n	n	n	n	n	x	x	x
COCCOC(=O)/C(=C/c1ccc(OC(=O)c2ccccc2)cc1)C(C)=O	n	89.8	73.1	79.5	n	61.3	64.6	n	87.8
CCCCNC(=O)c1cccc(S(=O)(=O)N2CC3(C)CC2CC(C)(C)C3)c1 (configuration not stated)	n	59.2	49.6	n	x	x	48.4	x	54.0
Clc1ccc(OCc2nc(-c3ccccn3)n[nH]2)cc1	n	n	n	n	n	n	x	x	x
O=C(COC(=O)c1ccc([N+](=O)[O-])s1)c1ccc[nH]1	n	64	63	79	x	x	71	84	58
COc1cccc(NC(=O)C2CC(=O)n3cnnc3S2)c1 (configuration not stated)	n	61	43	41	x	n	33	n	59
CC1CCc2sc3nc(NCc4ccco4)n4ncnc4c3c2C1 (configuration not stated)	n	51	41	n	n	n	35	x	56
Cc1ccc(/C(N)=N/OC(=O)Cc2cccc3ccccc23)cc1	n	50.4	56.9	61.8	n	n	57.7	54.0	45.5
Oc1ccc2ccccc2c1N=Nc1ccccn1	n	52.4	51.8	n	n	n	45.9	x	58.8
Cc1cc2nc3ccc(N(C)C)cc3nc2cc1N	n	50	46	70	n	x	58	73	41
O=C(OCC(=O)c1ccc[nH]1)c1ccc([N+](=O)[O-])cc1	n	n	n	n	x	x	x	x	x
COc1cc(SC)ccc1C(=O)Nc1nc2ccccc2[nH]1	n	92.9	89.5	88.3	106.6	n	91.4	88.3	94.4
CCc1nnc(NC(=O)C2CCCN(S(=O)(=O)c3ccc(OC)cc3)C2)s1 (configuration not stated)	n	n	n	n	n	n	x	x	x
COCCC(=O)NC12CC3CC(CC(C3)C1)C2	n	n	n	n	n	n	x	x	x
COc1cc(CN2CCCC(N3CCc4ccccc4C3)C2)c(Cl)cc1O (configuration not stated)	n	n	n	n	n	n	x	x	x
CCC(C)(C)C1CCc2[nH]nc(C(=O)NC3CCCC3)c2C1 (configuration not stated)	n	59	42	n	x	x	35	x	57
N#Cc1c2ccc([N+](=O)[O-])cc2[n+]([O-])n1-c1ccccc1	n	75	61	66	x	x	n	66	n
COc1ccc(/C(N)=N/OC(=O)c2cccs2)cc1	n	71	43	63	n	n	60	68	88
O=[N+]([O-])c1ccc(C=Nc2cccc3ccccc23)s1	n	79	77	n	n	n	77	x	70
COc1ccc(N=Nc2c(C)[nH]c3ccccc23)cc1	n	89.3	43.1	n	n	x	39.5	x	77.8
COc1ccc(OC)c(N(/C(N)=N/c2nc(C)cc(C)n2)S(=O)(=O)c2ccc(NC(C)=O)cc2)c1	n	n	n	n	n	n	x	x	x
CC1(c2ccccc2)CC(C)(C)N2C(=O)C3(C(C#N)=C(N)Oc4cc(O)ccc43)c3cccc1c32 (configuration not stated)	n	n	n	n	n	n	x	x	x
Cc1ccc(-c2cc3nc(-c4ccccc4)cc(N4CCC5(CC4)OCCO5)n3n2)cc1	n	n	n	n	n	n	x	x	x
O=S(=O)(c1ccc2nc(Nc3ccccc3)ccc2c1)N1CCCCC1	n	50.1	50.5	n	n	n	n	x	42.4
CC(=NC1CC1)c1c(-c2ccccc2)[nH]n(-c2nc3ccccc3s2)c1=O	n	53	53	64	n	n	56	49	52
SMILES	NLRP3 yeast inh	tim23-1 inh	tim10-1 inh	TIM10 inh	SKKanGAS inh	NALP1 inh	tim10-1 conf	tim10 confirm	tim23-1 conf
Cc1ccc(Cl)cc1NC(=O)COC(=O)C1CCCC1	n	n	n	n	n	n	x	x	x
Cc1cc(C)n(/N=C/c2cc(Cl)cc(Cl)c2O)c(=O)c1	n	60.9	48.1	n	n	n	n	x	72.5
Cc1nn(-c2ccccc2)c2c1C(c1ccco1)C(C#N)=C(N)O2 (configuration not stated)	n	n	n	n	n	n	x	x	x
CCC(C)C(=O)Nc1ccc(OC)cc1OC (configuration not stated)	n	n	n	n	n	n	x	x	x
Cc1cccc(-c2noc(-c3ccc4c(c3)OCO4)n2)c1	n	n	n	n	n	n	x	x	x
COc1ccccc1/C=N/NC(=O)CSc1ccc2ccccc2n1	n	n	n	n	n	n	x	x	x
O=C(Nc1cc2c3c(c1)CC(=O)N3CCC2)c1ccco1	n	n	n	n	n	x	x	x	x
COc1cccc(-c2nc(CS(=O)(=O)CC(=O)Nc3ccccc3Br)c(C)o2)c1	n	n	n	n	n	n	x	x	x
CN1/C(=C/C(=S)NC(=O)C2(C)CC2(Cl)Cl)C(C)(C)c2ccccc21 (configuration not stated)	n	n	n	n	n	n	x	x	x
CC(C)CN1C(=O)/C(=C(/C#N)C(=O)NC2CCCCC2)c2ccccc21	n	64	72	79	n	n	71	79	50
COc1cccc(NC(=O)Nc2ccc(C(C)(C)C)cc2)c1	n	58.0	57.1	49.0	n	n	45.6	60.0	74.7
Oc1ccc(N=Nc2n[nH]c(-c3ccccc3)n2)cc1	n	n	n	n	n	n	x	x	x
O=c1[nH]c(/C(Cl)=C/c2cc(Cl)ccc2O)nc2cc(Cl)ccc12	n	n	n	n	n	n	x	x	x
Cc1ccc(-c2nc3ncccc3o2)cc1NC(=O)c1ccc([N+](=O)[O-])o1	n	84.5	73.8	83.2	n	n	81.6	85.3	n
CCOC(=O)/C(C#N)=C/c1cn(CCOc2ccccc2)c2ccccc12	n	n	n	n	n	n	x	x	x
Cc1cccc(/C(N)=N/OC(=O)Cc2cccc3ccccc23)c1	n	54.2	61.7	75.8	n	n	68.7	79.0	60.2
O=C(/C=C/c1cccc([N+](=O)[O-])c1)c1cccs1	n	51.9	57.5	69.5	n	n	51.6	71.8	49.4
Cc1nn(-c2ccccc2)c2c1C(c1ccc([N+](=O)[O-])cc1)C(C#N)=C(N)O2 (configuration not stated)	n	n	n	n	n	n	x	x	x
CCCCn1c(N)c(N(CCOC)C(=O)CN(C)CC(=O)Nc2ccc(Cl)c(Cl)c2)c(=O)[nH]c1=O	n	n	n	n	x	x	x	x	x
Nc1cc(S(=O)(=O)C(F)(F)F)ccc1C(=O)O	n	n	n	n	n	n	x	x	x
S=C(NCC1CCCO1)N1CCN(c2nc(-c3ccc(Cl)cc3)cs2)CC1 (configuration not stated)	n	50	51	40	n	n	39	43	52
CCCCN(C(=O)c1cccs1)C1CCS(=O)(=O)C1 (configuration not stated)	n	n	n	n	n	x	x	x	x
